p53ts 39C kill: qHTS Screen for Compounds that Selectively Target Cancer Cells with p53 Mutations: Cytotoxicity of p53ts Cells at the Nonpermissive Temperature. Potency, µM (top dose mostly 46.1 µM), actives largely listed as cytotoxic. 130,000 compounds, 1.5% hits. H1299-p53A138V viability at 39C, ATP luminescence, 24 h; also: nearly all actives have a fitted effect of over 55% in size
IkB sig inh: IkB Signaling | ABC-DLBCL IkBa-CBG/CBR dual luciferase ratio, 4 h; response scale: scaled: untreated 0%, proteasome inhibitor 100% | Potency, µM (series often up to 57.1 µM) | 110,000 compounds, 0.04% hits; active = well fitted curve in the direction sought with a large enough effect in the signal ratio, not every such curve was filed as active; inconclusive = small, poorly fitted or top-dose-only effect, or a change in a side signal; the % refers to the signal ratio;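 also: the direction sought is a rising ratio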
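In this assay, an IκBα–CBG68 fusion accumulates when IKK-driven degradation is blocked; native CBR normalizes for cell number. OCI-Ly3 cells were treated 4 h with compound and doxycycline, then green and red light read after Chroma-Glo addition.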
Imprint erasure: qHTS Assay for Compounds that Induce Erasure of Genomic Imprints; mouse ES Peg3-LacZ reporter, beta-gal luminescence, 40 h; Potency, µM (series often up to 60.7 µM), most hits filed as activators; 110,000 compounds, 0.02% hits; AID 1948, 2009
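Gelatin-coated wells received 300 freshly trypsinized female ES cells with a Peg3LacZ-Neo reporter on the maternal allele, then incubated 40 hours at 37C. BetaGlo was added for 5 minutes at room temperature before a single luminescence read.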
p53ts 32C kill: qHTS Screen for Compounds that Selectively Target Cancer Cells with p53 Mutations: Cytotoxicity of p53ts Cells at the Permissive Temperature; 130,000 compounds, 0.93% hits; H1299-p53A138V at 32C, ATP luminescence viability, 24 h; AID 924, 2007; Potency, µM (titrated, usually from 46.1 µM), actives largely listed as cytotoxic; also: nearly all actives have a fitted effect of over 55% in size
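Cells: H1299 p53ts (A138V), 600/well, pre-incubated 16–30 h at 37C. Cpd up to 46 uM, 24 h, 32C. Readout: ATPlite luminescence, 20 min RT. Normalization: DMSO vs tamoxifen 100 uM. AC50 by Hill equation.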
A number is an active result; . = inactive; ? = inconclusive; / = no result given; [ ] = dose if it differs, or a comment. The list is not random: actives were taken first. Their share in the collection is about 1.7%. Unless noted, calls follow the shape of the dose curve; as a rule, active = well fitted curve in the direction sought with a large enough effect; inconclusive = small, poorly fitted or top-dose-only effect, or another doubt; inactive = no such curve, though single readings can be large; an effect the other way counts as inactive or inconclusive.

SMILES	p53ts 39C kill	IkB sig inh	Imprint erasure	p53ts 32C kill
CCN(CCCNC(=O)c1cc2c(=O)[nH]c3ccc(C)cc3c2s1)Cc1ccccc1	12.6µM	?	.[10.9 µM]	12.6µM
COc1cc(NC(=O)CSc2nc3nc(C)c(Cc4ccc(C)cc4)c(C)n3n2)cc(OC)c1	?	?	.[10.9 µM]	.
Cc1cccc(CSc2nc3c(cc2C#N)CCC3)c1	.	/	/	.
Cc1cccc(OC(=O)c2cc(-c3ccc4c(c3)OCCO4)on2)c1	20µM	?	.[10.9 µM]	20µM
CCCCCCCCCCCCC(=O)N1CCCC[C@H]1CNC(=O)[C@@H](N)CCCCN	32µM	.	.	.
CC1=C(C(=O)Nc2ccc(C)cc2C)C(c2cc(Br)ccc2F)n2ncc(C(=O)Nc3ccc(C)cc3)c2N1 (stereo unspecified)	13µM	?	.[10.9 µM]	?
COc1ccc(CNC(=O)CCc2c(C)nn(-c3ccc(N4CCCCC4)nn3)c2C)c(OC)c1	.	?	.[10.9 µM]	.
C=C1C(=O)C=C2CN(C(=O)c3ccccc3)[C@@](Cc3ccc(OC)cc3)(C(=O)OC)[C@@H]12	20µM	/	.	3.2µM
COC(=O)c1ccccc1NC(=O)CSc1cc(-c2ccccc2)nc(C)n1	.	.	.[10.9 µM]	.
O=C(NCc1ccc(Cl)cc1)c1cnc2sc(N3CCOCC3)nn2c1=O	.	.	.[10.9 µM]	.
Cc1ccccc1Cn1nnc2c(=O)[nH]c(C3CCCN(C(=O)c4ccc(C(C)(C)C)cc4)C3)nc21 (stereo unspecified)	32µM	?	.[10.9 µM]	.
Cc1ccc(Cl)cc1N1CCN(CCCNC(=O)c2ccc3nc(N4CCCCC4)sc3c2)CC1	.	?	.[10.9 µM]	.
COCc1cc(CN2CCCC2)c(O)c2ncccc12	?	.	.	.
CSc1ncnc2nc[nH]c12	.	.	.	.
CC(C)CC1NC(=O)C(CCCN)NC(=O)C(C(C)C)NC(=O)C2CCCN2C(=O)C(Cc2ccccc2)NC(=O)C(CC(C)C)NC(=O)C(CCCN)NC(=O)C(C(C)C)NC(=O)C2CCCN2C(=O)C(Cc2ccccc2)NC1=O (stereo unspecified)	5µM	/	.	.
Cc1cc(NCCN2CCOCC2)n2ncc(-c3ccccc3)c2n1	.	.	.	.
Cc1ccc(/C=C/c2onc(C)c2S(=O)(=O)N2CCC(C(=O)N3CCC(N(C)C(C)C)CC3)CC2)cc1	20µM	.	.[10.9 µM]	?
CCOc1ccc(CN2C(=O)C(=O)c3cccc(C)c32)cc1OC	13µM	.	.[10.9 µM]	.
O=c1oc2ccccc2cc1-c1cn2cc(Cc3ccc(F)cc3)sc2n1	.	.	.[10.9 µM]	.
COC(=O)Cn1c(C2CC(=O)N(c3c(C)cccc3C)C2)nc2ccccc21 (stereo unspecified)	.	.	.[10.9 µM]	.
O=C(O)Cn1c(=O)oc2cc(S(=O)(=O)N3CCOCC3)ccc21	.	.	.	.
COc1ccc(-n2c(SCC(=O)NCc3ccccc3)nc3n[nH]c(C)c3c2=N)cc1	.	.	.[10.9 µM]	.
CCCCN(C)CC(O)Cn1cc(/C=C/C(=O)c2ccc(C)cc2)c2ccccc21 (stereo unspecified)	16µM	?	.[10.9 µM]	?
Cc1cc(C(=O)Nc2ccc3c(c2)OCCO3)c(C)o1	13µM	.	.	16µM
CCCCSCCCNC(=O)CN1C(=O)COc2ccc(S(=O)(=O)N3CCC(C)CC3)cc21	.	.	.[10.9 µM]	.
SMILES	p53ts 39C kill	IkB sig inh	Imprint erasure	p53ts 32C kill
Cc1ccc(NC(=O)c2ccc3c(c2)NC(=O)c2ccccc2S3)c(Cl)c1	?	?	.[10.9 µM]	.
CC(C)S(=O)(=O)c1oc(-c2ccc(F)cc2)nc1S(=O)(=O)c1ccccc1	0.79µM	?	.[10.9 µM]	4µM
CCCC[C@@H]1C[C@H]1C(NC(=O)c1ccccc1)c1ccccc1 (stereo partly specified)	.	/	.	.
CC(=O)c1ccc2c(c1)N(CCCN1CCC(CCO)CC1)c1ccccc1S2	/	.	.	/
COc1ccc(NC2=Nc3ccccc3CC2)cc1	.	?	.	.
CCn1cnc2cc(NCc3nc4ccccc4n3Cc3ccccc3)ccc21	.	/	/	.
CNCC[C@H](Oc1ccccc1C)c1ccccc1	13µM	.	/	.
O=C(c1ccc2c(c1)N(Cc1ccccc1)C(=O)c1ccccc1S2(=O)=O)N1CCOCC1	.	.	.[10.9 µM]	.
Cc1ccc(Nc2c(-c3c[nH]c4ccccc34)nc3ccccn23)cc1	16µM	?	.[10.9 µM]	?
Oc1c(CN2CCN(c3ccccc3)CC2)cc(Br)c2cccnc12	?	.[11.4 µM]	.[10.9 µM]	.[9.22 µM]
c1ccc2c(c1)-c1nc3ccccc3cc1[C@H]2N1CCOCC1	.[9.22 µM]	.[11.4 µM]	.[10.9 µM]	.[9.22 µM]
CCC(=O)n1nc(-c2ccco2)nc1SCc1ccccc1	?	.	.	?
CCOC(=O)N1CCc2c(sc3c2c(=O)n(CCc2ccccc2)c(=O)n3Cc2ccc(F)cc2)C1	.	?	.[10.9 µM]	.
Cc1ccc(C)c(N2CCN(CCCNC(=O)c3ccc4nc(CCc5ccccc5)oc4c3)CC2)c1	25µM	?	.[10.9 µM]	.
Cc1ccc(C)c(N2CCN(CCCNC(=O)c3cnn(-c4ccccc4Cl)c3C3CCN(C(=O)OC(C)(C)C)CC3)CC2)c1	15.8µM	?	.[10.9 µM]	.
COC(=O)[C@H]1[C@@H]2C[C@H]3c4[nH]c5ccccc5c4CCN3C[C@@H]2CC[C@@H]1O	/	.[11.4 µM]	/	/
CO[C@@H]1COC(=O)[C@H](C)NC(=O)C/C=C\[C@@H](C)[C@H](OC)COC(=O)[C@H](C)NC(=O)C/C=C\[C@H]1C	.[9.22 µM]	/	/	.[9.22 µM]
CCN(CC)c1ccc(C(=O)Nc2cccc(F)c2)cc1	?	.	.	13µM
COc1cc(N)c(Cl)cc1C(=O)CCC1CCN(CCNS(C)(=O)=O)CC1	.	.	.	.
CC(=O)c1ccc(NC(=O)COc2ccccc2-c2nc(-c3ccc(C)cc3)no2)cc1	.	?	.[10.9 µM]	.
COC(=O)c1cccc(NC(=O)c2nsc3ccccc23)c1	6.3µM	.	.[10.9 µM]	2.5µM
COC(=O)[C@@]1(Cc2ccc(OC)cc2)[C@@H]2C(=CC(=O)[C@H]2CC(=O)C(=O)N2CCCC2)CN1C(=O)c1ccccc1	.	/	.	.
CC(=O)Oc1ccc2c(c1C(C)C)CCC1C(C)(C)CCC[C@@]21C (stereo partly specified)	13µM	/	.	?
COC(=O)Cc1c(C)nc2nc(-c3ccccc3)[nH]n2c1=O	.	.	.	.
CCCNC(=O)OC[C@@H]1O[C@H](CCO/N=C\[C@@H](OC)[C@H](C)/C=C\CC(=O)OC)C=C[C@@H]1Oc1ccc(OC)cc1	.[9.22 µM]	/	/	.[9.22 µM]
SMILES	p53ts 39C kill	IkB sig inh	Imprint erasure	p53ts 32C kill
Cc1cc(C)cc(Oc2c(C(F)(F)F)oc3c(CN4CCCC(C)C4)c(O)ccc3c2=O)c1 (stereo unspecified)	.	.	?	.
COc1ccc(-c2cn3ccccc3n2)cc1OC	5µM	.	.	3.2µM
Cc1ccc2c(c1[N+](=O)[O-])C(=O)c1ccccc1C2=O	.	.	.	.[1.84 µM]
CC(C)OCc1cc(CN2CCN(c3cccc(C(F)(F)F)c3)CC2)c(O)c2ncccc12	16µM	.	.[10.9 µM]	.
CCN(CCCNC(=O)c1cc2c(=O)n(C)c3ccccc3c2s1)c1ccccc1	?	.	.[10.9 µM]	.
Nc1nc(-c2nc3ccccc3[nH]2)cs1	13µM	?	.	16µM
Cc1ccc(NC(=O)Nc2ccc3nc(N4CCN(C)CC4)cc(C)c3c2)cc1C	13µM	?	.[10.9 µM]	?

Screening data deposited in PubChem BioAssay by National Center for Advancing Translational Sciences (NCATS).
